Source: PubChem BioAssay (National Center for Advancing Translational Sciences (NCATS))
TexasRed fluor: Total Fluorescence Counterscreen for Inhibitors of the Interaction of Thyroid Hormone Receptor and Steroid Receptor Coregulator 2; TRb/SRC2 Texas Red total fluorescence interference; Potency, µM (top dose mostly 106 µM), inactives show at the highest dose fluorescence change, negative = quenching; 280,000 tested, 0.29% active; AID 1479, 2009; active means well fitted curve in either direction with a large enough effect; inconclusive means small, poorly fitted or top-dose-only effect; further: potency means the concentration at half of the fitted maximal effect; on the % scale 0 is the no-effect control and ±100 the full control effect
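Human TRb ligand-binding domain at 0.6 uM with 20 nM Texas Red SRC2 peptide in Tris buffer containing 1 uM T3 and 5% DMSO, incubated with compound 5 h at ambient temperature. Total fluorescence (555/632 nm) calculated as parallel + 2 × perpendicular.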
CXXC DNA block: qHTS Fluorescence Polarization Assay for Inhibitors of MLL CXXC domain - DNA interaction | Histone-lysine N-methyltransferase 2A (Homo sapiens), Q03164 | MLL-CXXC / FITC-HOXA9 DNA fluorescence polarization | Potency, µM (doses to about 115 µM), inactives show at the top dose activity change, negative = inhibition, hits mostly inhibitors | 290,000 tested, 0.037% active | AID 2662, 2010; active means well fitted inhibition curve with a large enough effect in the polarisation, with a control signal flat, not every such curve was filed as active; inconclusive means small, poorly fitted or top-dose-only effect, or effect the other way, or a change in a side signal; inactive means no such curve, though single readings can be large or run the other way; the % refers to the polarisation; further: potency means the concentration at half of the fitted maximal effect
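Steps: dispense CXXC domain solution (7 uM) → pin compounds or unlabeled HOX-A9 DNA control → 5 min ambient → add FLSN-HOX-A9 solution (50 nM) → spin → 30 min ambient → fluorescence polarization. Tris pH 7.5/NaCl/DTT/BSA buffer.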
Menin MLL FP TR: qHTS Assay for Inhibitors Targeting the Menin-MLL Interaction in MLL Related Leukemias: Competition With Texas Red Labeled MLL-derived Mutant Peptide; 270,000 tested, 0.23% active; O00255; Menin + Texas Red MLL mutant peptide, fluorescence polarization; Potency, µM (highest dose often 61.6 µM), inactives show at the top dose FP activity change, negative = inhibition, usual class: inhibitors; active means well fitted inhibition curve with a large enough effect in the polarisation, with a control signal flat, not every such curve was filed as active; inconclusive means small, poorly fitted or top-dose-only effect, or effect the other way, or a change in a side signal; inactive means no such curve, though single readings can be large or run the other way; the % refers to the polarisation; further: potency means the concentration at half of the fitted maximal effect; % of control where 0% means no effect
Target sequence (O00255 whole entry, looked up): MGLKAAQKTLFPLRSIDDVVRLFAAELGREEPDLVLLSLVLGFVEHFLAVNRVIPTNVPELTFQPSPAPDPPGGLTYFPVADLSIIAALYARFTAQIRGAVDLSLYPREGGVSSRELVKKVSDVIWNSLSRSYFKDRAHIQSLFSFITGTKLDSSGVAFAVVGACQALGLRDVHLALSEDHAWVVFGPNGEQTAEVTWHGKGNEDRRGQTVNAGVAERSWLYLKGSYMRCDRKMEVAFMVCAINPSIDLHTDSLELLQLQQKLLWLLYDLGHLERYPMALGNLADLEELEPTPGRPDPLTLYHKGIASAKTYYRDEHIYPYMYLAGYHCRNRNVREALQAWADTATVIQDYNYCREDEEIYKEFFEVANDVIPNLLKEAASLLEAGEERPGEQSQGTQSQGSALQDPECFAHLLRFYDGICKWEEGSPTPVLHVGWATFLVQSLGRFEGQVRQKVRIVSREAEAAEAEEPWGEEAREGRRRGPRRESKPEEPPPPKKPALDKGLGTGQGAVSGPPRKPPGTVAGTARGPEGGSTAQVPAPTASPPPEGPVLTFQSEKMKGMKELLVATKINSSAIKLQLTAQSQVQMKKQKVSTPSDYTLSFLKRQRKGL
GoLoco inh red: qHTS Assay for Inhibitors of RGS12 GoLoco Motif Activity (Red Fluorophore). Potency, µM (highest dose often 61.6 µM), without a hit: at the highest dose activity, negative = inhibition, actives largely listed as inhibitors. Guanine nucleotide-binding protein G(i) subunit alpha-1 (Homo sapiens), P63096. 230,000 tested, 0.44% active. Gai1:RGS12 GoLoco peptide FP, rhodamine, 10 min; active means well fitted inhibition curve with a large enough effect, not every such curve was filed as active; inactive means no such curve, though single readings can be large or run the other way; further: potency means the concentration at half of the fitted maximal effect; on the % scale 0 is the no-effect control and ±100 the full control effect; nearly all actives have a fitted effect of over 30% in size
Menin MLL FP FL: qHTS Assay for Inhibitors Targeting the Menin-MLL Interaction in MLL Related Leukemias: Competition With Fluorescein Labeled MLL-derived Peptide | Fluorescence polarization, fluorescein-MLL peptide displacement from menin | FP activity change, % at 61.4 µM | 290,000 tested, under 10 active; active means well fitted curve in the direction sought with a large enough effect in the polarisation, not every such curve was filed as active; inconclusive means small, poorly fitted or top-dose-only effect, or effect the other way, or a change in a side signal; inactive means no such curve, though single readings can be large or run the other way; the % refers to the polarisation; further: % of control where 0% means no effect
TRb SRC2 PPI: qHTS for Inhibitors of the Interaction of Thyroid Hormone Receptor and Steroid Receptor Coregulator 2; Potency, µM (doses to about 106 µM), inactives show at the top dose activity change, negative = inhibition, most hits filed as inhibitors; AID 1469, 2008; TRbeta-SRC2 peptide binding, fluorescence polarization; receptor liganded with 1 µM T3; 280,000 tested, 0.065% active; active means well fitted inhibition curve with a large enough effect; inconclusive means small, poorly fitted or top-dose-only effect, or effect the other way;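 further: potency means the concentration at half of the fitted maximal effect; plate controls were bound peptide for no effect and peptide without receptor for full effect; nearly all actives have a fitted effect of over 50% in size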
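Assay buffer: 20 mM Tris-HCl, 100 mM NaCl, 10% glycerol, 1 mM EDTA, 0.01% NP-40, 1 mM DTT, 1 uM T3, 5% DMSO; TRb LBD 0.6 uM, Texas Red SRC2 20 nM; FP after 5 hr.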
An asterisk follows results filed as active; ? = inconclusive; · = no result given; [ ] = remark or other dose. In the library only some 0.5% were active in any assay of this set; here they are far more common.

SMILES	TexasRed fluor	CXXC DNA block	Menin MLL FP TR	GoLoco inh red	Menin MLL FP FL	TRb SRC2 PPI
CCc1cccc(C)c1NC(=O)c1cn2c3c(ccc(Cl)c3c1=O)OC(C)C2 (centres undefined)	100µM*[quencher]	·	·	·	·	-19.1%
CCc1ccc(S(=O)(=O)c2cn(C)c3cc(N4CCCC4)c(F)cc3c2=O)cc1	7.7%	·	·	·	·	6.7%
CN(C)CCNC(=O)C(=O)NCC(c1cccnc1)N1CCN(c2ccccc2)CC1 (centres undefined)	-10.4%	·	·	·	·	3.4%
O=C(Cn1c(=O)oc2ccccc21)Nc1ccc(Cl)cc1Cl	·	43.7%	31.6µM*	·	-1.4	·
CC(C)/C(=N/[N+](C)(C)C)c1ccccc1	·	·	·	2.82µM*	·	·
COc1ccc(Br)cc1CNc1ccc(O)cc1	?	6.9%	?	20µM*	2.4	8.91µM*
COc1ccc(-c2cc(C(F)(F)F)n3nc(C(=O)Nc4cccc(Cl)c4Cl)cc3n2)cc1OC	0.0355µM*[quencher]	·	·	·	·	-25.2%[53 µM]
O=C1OC2(c3ccc(O)cc3Oc3cc(O)ccc32)c2ccccc21	-13.5%	·	?	0.794µM*	?	-18.6%
CCOC(=O)Cc1ccc(NC(=O)N2CCC(CN3CCCCCC3)CC2)cc1	-13.5%	·	·	·	·	1.9%
Cn1nc(C(=O)N2CCN(c3ccc(Cl)cc3)CC2)c2c1-c1ccccc1S(=O)(=O)C2	13.5%	-0.6%	·	·	·	-3.6%
COc1cc(CNc2ccc(N3CCCC3)cc2)cc(Cl)c1OC	9.2%	37.8%	28.2µM*	10.2%	-1.3	-9.6%
O=C(NCc1cccs1)C1CCN(C(=O)N2CCOc3ccccc32)CC1	0.562µM*[quencher]	·	·	·	·	-10.2%
Cc1cc2nc([C@H](C)C(=O)c3ccc(Cl)cc3)c(=O)[nH]c2cc1C	·	·	·	2.6%[14.2 µM]	·	·
CC(C)(C)c1ccc(C(=O)NCC(c2cccs2)S(=O)(=O)c2ccc(F)cc2)cc1 (centres undefined)	-0.2%	·	·	·	·	-8.1%
Cn1c(=O)c(NC2CCCCC2)c2c3c(cccc31)C(=O)c1ccccc1-2	3.7%	?	?	0.794µM*	?	3.1%
CCc1ccc(NC(=O)c2sc3nc(C)c(Cl)c(C)c3c2NC(=O)c2ccccc2OC)cc1	10µM*[quencher]	·	·	·	·	-9.2%
CCCCNc1c2c3c(cccc3n(C)c1=O)C(=O)c1ccccc1-2	6.6%	?	-16.1%	14.1µM*	?	-15.3%
O=C(Nc1cccc(Br)c1)N1CCC(CN2CCCCC2)CC1	2.7%	·	·	·	·	-2.3%
COc1cc(OC)cc(C2=Nn3c(nnc3-c3ccccc3O)SC2)c1	-1.3%	·	?	·	1.0	0.3%
CSc1c(C#N)c(N)nc2sc(C(=O)c3ccccc3)c(N)c12	0.9%	?	·	2.6%	?	3.9%
CC(Sc1ccc(Cl)cc1)C(=O)Nc1ccccc1-c1ccccc1 (centres undefined)	25.1µM*[quencher]	26.8%	-7.9%	-9.9%	1.6	-11.5%[53 µM]
Cc1ccc(SC(C)C(=O)Nc2ccccc2-c2ccccc2)cc1 (centres undefined)	-4.4%	-1.6%	?	-4.3%	4.9	-6.8%
CCCCOc1ccc(C(=O)CCN2CCOCC2)cc1	-4.2%	?	-11.2%	0.6%	-0.5	5.62µM*
CCCCn1cc(S(=O)(=O)c2ccc(CC)cc2)c(=O)c2cc(F)c(N3CCCC(C)C3)cc21 (centres undefined)	89.1µM*[quencher]	·	·	·	·	-26.9%
Cc1ccc(C=C2C(=O)c3ccccc3C2=O)o1	14.4%	0.2%	24.4%	103.4%	8.4	20.9%
Oc1ccc(Nc2ccccc2)cc1	-2.6%[201 µM]	·	·	·	·	9.1%[201 µM]
